{
  "source": "paper PMC7862700",
  "about": "“An all-to-all approach to the identification of sequence-specific readers for epigenetic DNA modifications on cytosine”",
  "experiment_in_all_cases": "DAPPL (digital affinity profiling via proximity ligation, sequencing); 10 mM Tris-HCl pH 7.5, 50 mM NaCl, 1 mM DTT, 4% glycerol, room temperature, 30 min; GST-TFs on glutathione beads, 16-mer random dsDNA library, 0.1% formaldehyde crosslink after washing; high values mean tight binding",
  "conditions_in_all_cases": "protein: recombinant; tags: N-terminal GST; dsDNA, one strand shown",
  "key": {"ETV1": {"target": "ETV1 (Homo sapiens, UniProt P50549 1-477)", "sequence (P50549 whole entry, the tested form may be a part)": "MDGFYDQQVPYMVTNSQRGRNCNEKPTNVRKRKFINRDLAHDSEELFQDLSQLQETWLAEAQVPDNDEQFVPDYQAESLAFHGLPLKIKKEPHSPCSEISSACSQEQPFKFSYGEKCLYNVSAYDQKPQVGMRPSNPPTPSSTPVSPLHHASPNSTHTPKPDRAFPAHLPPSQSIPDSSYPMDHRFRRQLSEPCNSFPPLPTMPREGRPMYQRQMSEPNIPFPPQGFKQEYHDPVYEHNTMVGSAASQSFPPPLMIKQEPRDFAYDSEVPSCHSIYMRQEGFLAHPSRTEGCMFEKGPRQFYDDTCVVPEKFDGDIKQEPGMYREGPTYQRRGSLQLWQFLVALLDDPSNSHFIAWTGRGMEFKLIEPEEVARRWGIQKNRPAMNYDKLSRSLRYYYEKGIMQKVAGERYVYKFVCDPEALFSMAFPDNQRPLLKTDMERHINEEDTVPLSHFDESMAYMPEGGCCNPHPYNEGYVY", "procedure,_shortened": "(§1)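 Binding signal is each hexamer's read frequency for a factor divided by its frequency in the tag-only sample. The factors were GST-fused human transcription factors from yeast, captured on glutathione beads, DNA-barcoded and pooled with that sample. Pools were incubated with 200 nmole of a random double-stranded 16-mer DNA library in Tris/NaCl/DTT/glycerol buffer at room temperature for 30 min, then washed, crosslinked with 0.1% formaldehyde, proximity-ligated with BsaI/T4 ligase (1 h, 37 °C), PCR-amplified and sequenced on an Illumina NextSeq500.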"}, "ERF": {"target": "T1, ERF (Homo sapiens, UniProt P50548 1-548)", "T1 sequence": "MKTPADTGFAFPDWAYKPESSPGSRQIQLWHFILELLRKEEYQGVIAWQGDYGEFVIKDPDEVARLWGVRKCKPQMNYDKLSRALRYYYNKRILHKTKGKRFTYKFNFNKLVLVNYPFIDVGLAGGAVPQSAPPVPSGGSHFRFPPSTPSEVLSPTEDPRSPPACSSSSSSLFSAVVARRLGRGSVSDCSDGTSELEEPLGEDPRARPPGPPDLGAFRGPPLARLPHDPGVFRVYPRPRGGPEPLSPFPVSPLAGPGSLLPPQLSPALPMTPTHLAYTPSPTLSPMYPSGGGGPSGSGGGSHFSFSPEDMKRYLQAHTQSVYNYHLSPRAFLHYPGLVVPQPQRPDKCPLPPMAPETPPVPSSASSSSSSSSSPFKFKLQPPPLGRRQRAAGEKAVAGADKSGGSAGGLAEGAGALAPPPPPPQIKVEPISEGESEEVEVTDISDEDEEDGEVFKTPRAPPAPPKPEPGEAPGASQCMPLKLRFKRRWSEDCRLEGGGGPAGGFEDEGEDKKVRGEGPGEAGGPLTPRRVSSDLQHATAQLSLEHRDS", "procedure,_shortened": "as §1"}, "ETV3L": {"target": "T2, ETV3L (Homo sapiens, UniProt Q6ZN32 1-361)", "T2 sequence": "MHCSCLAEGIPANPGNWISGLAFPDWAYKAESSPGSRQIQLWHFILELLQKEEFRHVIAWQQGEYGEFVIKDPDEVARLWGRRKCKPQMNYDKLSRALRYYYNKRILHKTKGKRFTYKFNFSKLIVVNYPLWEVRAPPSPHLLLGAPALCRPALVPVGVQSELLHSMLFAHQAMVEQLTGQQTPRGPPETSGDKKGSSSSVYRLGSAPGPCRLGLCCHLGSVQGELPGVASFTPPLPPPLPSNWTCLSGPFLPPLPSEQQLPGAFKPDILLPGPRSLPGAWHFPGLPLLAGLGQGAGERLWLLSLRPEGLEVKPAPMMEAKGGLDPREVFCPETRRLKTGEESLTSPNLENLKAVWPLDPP", "procedure,_shortened": "as §1"}, "ETS2": {"target": "T3, ETS2 (Homo sapiens, UniProt P15036 1-469)", "T3 sequence": "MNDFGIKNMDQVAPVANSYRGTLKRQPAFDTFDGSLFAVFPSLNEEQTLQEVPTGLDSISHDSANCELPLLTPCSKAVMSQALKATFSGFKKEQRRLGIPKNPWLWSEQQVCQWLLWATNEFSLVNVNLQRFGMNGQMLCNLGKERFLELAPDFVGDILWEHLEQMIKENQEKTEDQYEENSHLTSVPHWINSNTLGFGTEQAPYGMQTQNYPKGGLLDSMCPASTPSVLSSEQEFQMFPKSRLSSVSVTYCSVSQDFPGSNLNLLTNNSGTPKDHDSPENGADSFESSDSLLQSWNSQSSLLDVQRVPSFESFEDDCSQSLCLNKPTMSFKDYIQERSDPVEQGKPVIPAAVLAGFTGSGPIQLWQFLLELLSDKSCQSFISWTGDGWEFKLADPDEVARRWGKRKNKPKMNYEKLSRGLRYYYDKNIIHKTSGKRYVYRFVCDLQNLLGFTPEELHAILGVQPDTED", "procedure,_shortened": "as §1"}, "SPDEF": {"target": "T4, SPDEF (Homo sapiens, UniProt O95238 1-335)", "T4 sequence": "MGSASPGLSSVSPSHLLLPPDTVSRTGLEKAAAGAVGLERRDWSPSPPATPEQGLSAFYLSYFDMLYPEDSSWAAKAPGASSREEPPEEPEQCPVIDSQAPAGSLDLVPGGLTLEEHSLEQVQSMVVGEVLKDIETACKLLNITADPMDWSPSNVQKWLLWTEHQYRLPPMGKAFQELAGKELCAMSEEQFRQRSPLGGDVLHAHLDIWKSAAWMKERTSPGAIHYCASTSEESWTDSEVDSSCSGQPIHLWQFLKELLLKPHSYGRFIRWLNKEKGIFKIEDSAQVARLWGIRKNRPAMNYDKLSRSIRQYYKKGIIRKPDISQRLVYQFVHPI", "procedure,_shortened": "as §1"}, "ETV7": {"target": "T5, ETV7 (Homo sapiens, UniProt Q9Y603 1-341)", "T5 sequence": "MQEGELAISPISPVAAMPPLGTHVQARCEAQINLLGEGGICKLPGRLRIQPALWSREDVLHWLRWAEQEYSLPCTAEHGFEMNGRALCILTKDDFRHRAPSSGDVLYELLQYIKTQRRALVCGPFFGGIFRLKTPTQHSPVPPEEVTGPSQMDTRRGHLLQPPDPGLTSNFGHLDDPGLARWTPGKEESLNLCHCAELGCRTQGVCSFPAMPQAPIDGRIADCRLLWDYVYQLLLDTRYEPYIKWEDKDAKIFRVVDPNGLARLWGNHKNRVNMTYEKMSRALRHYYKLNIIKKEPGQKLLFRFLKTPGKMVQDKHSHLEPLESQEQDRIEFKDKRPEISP", "procedure,_shortened": "as §1"}, "ELF5": {"target": "T6, ELF5 (Homo sapiens, UniProt Q9UKW6-2 1-255)", "T6 sequence": "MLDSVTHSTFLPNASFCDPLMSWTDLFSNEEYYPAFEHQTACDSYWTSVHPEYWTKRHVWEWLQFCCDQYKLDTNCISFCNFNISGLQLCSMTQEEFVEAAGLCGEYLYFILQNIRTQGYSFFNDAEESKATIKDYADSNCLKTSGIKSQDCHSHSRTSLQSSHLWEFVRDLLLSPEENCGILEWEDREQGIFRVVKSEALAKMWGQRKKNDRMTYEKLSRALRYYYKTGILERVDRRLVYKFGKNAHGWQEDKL", "procedure,_shortened": "as §1"}, "ETV3": {"target": "T7, ETV3 (Homo sapiens, UniProt P41162-2 1-143)", "T7 sequence": "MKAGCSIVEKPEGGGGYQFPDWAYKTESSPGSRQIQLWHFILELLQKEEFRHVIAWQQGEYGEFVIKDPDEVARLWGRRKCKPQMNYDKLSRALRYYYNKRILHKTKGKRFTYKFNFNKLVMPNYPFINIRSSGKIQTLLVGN", "procedure,_shortened": "as §1"}, "ETV6": {"target": "ETV6 (Homo sapiens, UniProt P41212 1-452)", "sequence (P41212 whole entry)": "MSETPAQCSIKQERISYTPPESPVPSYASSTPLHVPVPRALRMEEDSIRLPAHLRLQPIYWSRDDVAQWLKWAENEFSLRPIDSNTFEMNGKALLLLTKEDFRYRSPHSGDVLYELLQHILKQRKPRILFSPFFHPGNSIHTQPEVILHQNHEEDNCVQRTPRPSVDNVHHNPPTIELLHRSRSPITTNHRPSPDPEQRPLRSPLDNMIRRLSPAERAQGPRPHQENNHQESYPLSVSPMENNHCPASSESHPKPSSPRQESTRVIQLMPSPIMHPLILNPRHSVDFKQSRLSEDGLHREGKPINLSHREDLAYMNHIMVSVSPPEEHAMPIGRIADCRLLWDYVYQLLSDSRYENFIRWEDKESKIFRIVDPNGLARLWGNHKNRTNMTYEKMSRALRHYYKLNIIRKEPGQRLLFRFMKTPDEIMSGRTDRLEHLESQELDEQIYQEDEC", "procedure,_shortened": "as §1"}},
  "data": [
    {"sequence": "TCAACC", "values": [
      {"measurement": "binding signal", "setting": "ETV1", "result": "1.23 fold enrichment (6-mer frequency, TF over GST control)"},
      {"measurement": "binding signal", "setting": "ERF", "result": "1.3 fold enrichment (6-mer frequency, TF over GST control)"},
      {"measurement": "binding signal", "setting": "ETV3L", "result": "1.24 fold enrichment (6-mer frequency, TF over GST control)"},
      {"measurement": "binding signal", "setting": "ETS2", "result": "1.22 fold enrichment (6-mer frequency, TF over GST control)"},
      {"measurement": "binding signal", "setting": "SPDEF", "result": "1.2 fold enrichment (6-mer frequency, TF over GST control)"},
      {"measurement": "binding signal", "setting": "ETV7", "result": "1.07 fold enrichment (6-mer frequency, TF over GST control)"},
      {"measurement": "binding signal", "setting": "ELF5", "result": "1.07 fold enrichment (6-mer frequency, TF over GST control)"},
      {"measurement": "binding signal", "setting": "ETV3", "result": "1.16 fold enrichment (6-mer frequency, TF over GST control)"},
      {"measurement": "binding signal", "setting": "ETV6", "result": "1.22 fold enrichment (6-mer frequency, TF over GST control)"}
    ]}
  ]
}
